Only some compounds are listed: those with a hit (about 28% of all), similar ones and a draw of the others.
CD11b adhes enh = increases human CD11b/CD18 adhesion to fibrinogen; P05107+P11215; K562 CD11b/CD18 adhesion to fibrinogen, ATPlite luminescence; activation, % at 10 µM; hit rate 0.07% among 93,000; AID 1499;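 active means 10 µM primary screen giving 50% or more activity, confirmed by 40% or more on retest at that dose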
Target sequence (P05107 whole entry, looked up, other chains not shown): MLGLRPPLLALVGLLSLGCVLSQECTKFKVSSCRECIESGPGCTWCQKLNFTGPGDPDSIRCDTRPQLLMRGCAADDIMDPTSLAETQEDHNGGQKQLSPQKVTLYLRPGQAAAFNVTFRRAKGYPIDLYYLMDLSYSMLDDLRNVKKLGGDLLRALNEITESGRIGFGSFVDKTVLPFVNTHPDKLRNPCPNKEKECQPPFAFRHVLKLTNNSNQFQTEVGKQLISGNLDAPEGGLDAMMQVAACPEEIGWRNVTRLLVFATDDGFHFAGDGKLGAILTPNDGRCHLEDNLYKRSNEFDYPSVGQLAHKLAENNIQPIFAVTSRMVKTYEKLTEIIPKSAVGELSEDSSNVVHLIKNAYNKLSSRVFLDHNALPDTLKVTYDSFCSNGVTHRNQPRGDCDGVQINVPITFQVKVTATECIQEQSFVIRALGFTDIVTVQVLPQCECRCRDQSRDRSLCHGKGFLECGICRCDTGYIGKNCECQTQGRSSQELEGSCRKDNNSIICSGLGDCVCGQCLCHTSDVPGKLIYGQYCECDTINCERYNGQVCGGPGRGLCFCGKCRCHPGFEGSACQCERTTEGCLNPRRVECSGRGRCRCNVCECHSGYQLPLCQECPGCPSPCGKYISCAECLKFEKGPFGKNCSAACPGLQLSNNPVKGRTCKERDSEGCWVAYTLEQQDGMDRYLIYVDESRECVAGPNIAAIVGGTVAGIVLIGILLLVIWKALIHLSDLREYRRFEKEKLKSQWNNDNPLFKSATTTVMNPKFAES
CYP2C19 inhib = human CYP2C19 inhibition; CYP2C19 Supersomes, luciferin-H EGE luminescence, 30 min; hit rate 21% among 96,000; P33261; inhibition, % at 5 µM;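 active means CYP2C19 inhibition above a set limit at 5 µM in the primary screen, cut at about 50% in these data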
CYP2C9 activ = CYP2C9 (human) activation; recombinant CYP2C9, luciferin-H conversion, luminescence; active compounds read high; factor 1 = untreated enzyme, 0 = blocked; AID 1024; activation factor at 5 µM; P11712; hit rate 1.4% among 96,000;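 active means activation factor of 2 or more for CYP2C9 at a 5 µM dose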
Mac1 fbg inh = blocks human CD11b/CD18 adhesion to fibrinogen; P05107+P11215; hit rate 0.54% among 93,000; inhibition, % at 10 µM; K562 CD11b/CD18 adhesion to fibrinogen, ATPlite luminescence; Mn2+ added to activate the integrin; AID 1497;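 active means primary inhibition of 50% or more at 10 µM, then 40% or more on retest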
CYP2C19 act = cytochrome P450 2C19 (human) activation; P33261; recombinant CYP2C19, luciferin-H EGE luminescence; active compounds read high; 0 = fully inhibited enzyme, 1 = untreated enzyme; activation factor at 5 µM; 96,000 tested, under 10 active;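 active means activation factor of at least 2 at 5 µM in the primary screen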
CYP2C9 inhib = blocks human cytochrome P450 2C9 | hit rate 20% among 96,000 | AID 777 | inhibition, % at 5 µM | P11712 | CYP2C9 Supersomes, luciferin-H conversion, luminescence;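 active means blocking of liver enzyme CYP2C9 beyond about 50% at 5 µM, limit read from the data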
A number is an active result; - = inactive; . = not tested or not shown.

SMILES | CD11b adhes enh | CYP2C19 inhib | CYP2C9 activ | Mac1 fbg inh | CYP2C19 act | CYP2C9 inhib
COc1ccc(-n2nnc3c(=O)n(Cc4ccccc4C)cnc32)cc1 | - | - | - | - | - | -
CCCCn1nc(NC(=O)c2cccs2)c2cc3cc(OC)ccc3nc21 | - | - | - | - | - | 64
Cc1ccccc1CN1CCN(CC(=O)NCc2ccc3c(c2)OCO3)C1=O | - | - | - | - | - | 76
Cc1ccc(C)c(N(CC(=O)NC2CCCC2)C(=O)CCCC(=O)Nc2ccccn2)c1 | - | 80 | - | - | - | 83
Cc1ccc(C(=O)NCc2ccco2)cc1Br | - | 70 | - | - | - | -
O=C(CSC1=NCCN1)C1COc2ccccc2O1 (configuration not stated) | - | 60.6 | - | - | - | 66.9
CCC(CC)C(=O)Nc1nnc(SCC(=O)N2CCN(c3ccccc3OC)CC2)s1 | - | 50 | - | - | - | 73
CCc1c(O)nc(SCc2ccccc2)n(C(C)CC)c1=O (configuration not stated) | - | - | - | - | - | -
Cc1nc2ccc(N)cc2c(=O)n1Cc1ccc(Cl)cc1 | - | 99 | - | - | - | 84
CCC(=O)Nc1cccc(NC(=O)c2ccc(C)c([N+](=O)[O-])c2)c1 | - | - | - | - | - | -
N#C/C(=C/c1ccc(Sc2nc3ccccc3[nH]2)o1)c1cccc(Br)c1 | - | 96 | - | - | - | 97
N/C(COc1cccc(C(F)(F)F)c1)=N\NC(=O)c1cccnc1Oc1ccccc1 | - | - | - | - | - | -
CCCCCCOC(=O)c1ccc(NC(=O)c2cc(OC)c(OC)c(OC)c2Br)cc1 | - | - | - | - | - | 64
COc1cc(NC(=S)NCCC(c2ccccc2)c2ccccc2)c(OC)cc1Cl | - | . | . | - | . | .
CCn1nnnc1SCC(=O)Nc1cccc(NC(C)=O)c1 | - | - | - | - | - | -
Cc1[nH]nc2c1C1(CCC3(CC1)OCCO3)C(C#N)=C(N)O2 | - | - | - | - | - | -
Cn1c(=O)n(Cc2ccccc2)c(=O)c2c1nc(NCC1CCCO1)n2Cc1ccccc1 (configuration not stated) | - | - | - | - | - | 66
Clc1ccc(OCc2nnc(-c3ccccc3Br)o2)c(Cl)c1 | - | - | - | - | - | -
COc1cccc(-n2nnnc2SCC(=O)NCc2ccc3c(c2)OCO3)c1 | - | 88 | - | - | - | 60
Nn1c(CN2CCCCC2)nc2ccccc2c1=O | - | - | - | - | - | -
CSc1cc(-c2ccc(Cl)cc2)c(C(=O)NC(C)C)s1 | . | 69 | - | . | - | -
CCSc1nnc(NC(=O)Cc2ccc(OC)cc2)s1 | . | - | - | . | - | -
CCOCCc1nnc(NC(=O)COC)s1 | - | - | - | - | - | -
CCCCCCSC1=C(C#N)C(c2ccc(O)cc2)CC(=O)N1 (configuration not stated) | - | 63 | - | - | - | 74
CC(C)(C)C1CCC(=NNC(=O)c2ccccc2-n2cccc2)CC1 (configuration not stated) | - | . | . | - | . | .
SMILES | CD11b adhes enh | CYP2C19 inhib | CYP2C9 activ | Mac1 fbg inh | CYP2C19 act | CYP2C9 inhib
CCc1cc(/C(Cc2ccc3ccccc3n2)=N\O)c(O)cc1O | - | 90 | - | 60 | - | 73
CCOc1ccc(N2C(=O)c3cccnc3C2Nc2ccc(C)cc2)cc1 (configuration not stated) | - | - | - | - | - | -
O=C(NCc1cccnc1)c1ccccc1[N+](=O)[O-] | - | . | . | - | . | .
O=C(CSc1nnc2scc(-c3ccc(Cl)cc3)n12)NCc1ccco1 | - | 56 | - | - | - | -
COc1cccc(N(C(=O)c2ccco2)C(C(=O)NC2CCCC2)c2cccnc2)c1 (configuration not stated) | - | 67 | - | - | - | 65
Cc1ccccc1NC(=S)N(C)C1(c2ccccc2Cl)CCCCC1=O (configuration not stated) | . | 69 | - | . | - | -
CCOc1ccccc1C1CC(=O)Nc2cc(OC)c(OC)c(OC)c21 (configuration not stated) | - | - | - | - | - | -
COc1ccc(C2C(C#N)=C(N)N3C(=C2C#N)Sc2ccccc23)cc1 (configuration not stated) | - | - | - | - | - | -
CCOC(=O)CCCn1ncn2c(cc3occc32)c1=O | - | - | - | - | - | -
N#CCCN/N=C(/Cc1nc2ccccc2[nH]1)c1cccc(Cl)c1 | - | 86 | - | - | - | 63
CSc1nc2nccc(-c3ccc(-c4ccccc4)cc3)n2n1 | - | - | - | - | - | -
COc1cccc(S(=O)(=O)NCc2ccc3c(c2)OCO3)c1 | - | 100 | - | - | - | 91
Cc1cc(SCC(=O)Nc2ccccc2)nc(C)n1 | - | - | - | - | - | -
O=S(=O)(CCCc1ccccc1)c1ncn[nH]1 | - | - | - | - | - | -
Cc1ccc(-c2cc(-c3ccccc3[N+](=O)[O-])[nH]n2)c(O)c1 | . | - | - | . | - | 77.5
COC(=O)CCSCc1cn2cc(Cl)ccc2n1 | - | - | - | - | - | -
COc1ccc(Cn2nnnc2C(c2ccc(F)cc2)N2CCN(C3CCCC3)CC2)cc1 (configuration not stated) | - | 88 | - | - | - | -
c1ccc(SCc2nc(-c3ccccn3)no2)cc1 | - | 75.9 | - | - | - | -
CCOC(=O)c1c(CC(C)C)csc1NC(=O)C(C)C | - | - | - | - | - | -
CCOc1ccccc1NC(=O)CN1C(=O)COc2ccc(Cl)cc21 | - | 50.5 | - | - | - | -
CNc1nc(C)c(C#N)c(-c2ccccc2)c1C(C)=O | - | 55 | - | - | - | -
CCOC(=O)C1C(C)=CC(=O)CC1c1ccco1 (configuration not stated) | - | - | - | - | - | -
CN(CC(=O)O)Cc1nc2ccccc2[nH]1 | - | - | - | - | - | -
O=C(Nc1ccccc1)c1cc(-n2cnnc2)ccc1Cl | . | - | - | . | - | -

From PubChem
